# Results reported in article PMC7862700, “An all-to-all approach to the identification of sequence-specific readers for epigenetic DNA modifications on cytosine”.
# Columns and labels:
# Experiment in all cases: DAPPL (digital affinity profiling via proximity ligation, sequencing); 10 mM Tris-HCl pH 7.5, 50 mM NaCl, 1 mM DTT, 4% glycerol, room temperature, 30 min; GST-TFs on glutathione beads, 16-mer random dsDNA library, 0.1% formaldehyde crosslink after washing; high values mean tight binding
# [1] = biological target: T1, FEV (Homo sapiens, UniProt Q99581 1-238); settings: protein: recombinant; tags: N-terminal GST; dsDNA, one strand shown
# T1 sequence: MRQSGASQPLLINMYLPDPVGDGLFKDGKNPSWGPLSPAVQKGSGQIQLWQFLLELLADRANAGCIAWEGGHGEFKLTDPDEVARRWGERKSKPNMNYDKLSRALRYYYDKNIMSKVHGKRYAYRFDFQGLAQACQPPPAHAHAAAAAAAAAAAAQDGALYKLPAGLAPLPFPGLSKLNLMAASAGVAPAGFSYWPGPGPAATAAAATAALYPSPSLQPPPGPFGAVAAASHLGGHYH
# Method in brief: (§1)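 Sequencing on an Illumina NextSeq500 followed washing, crosslinking with 0.1% formaldehyde, proximity ligation (BsaI/T4 ligase, 1 h, 37 °C) and PCR amplification of pools that had been incubated for 30 min at room temperature with 200 nmole of a random double-stranded 16-mer DNA library in Tris/NaCl/DTT/glycerol buffer. Each pool held DNA-barcoded human transcription factors, expressed in yeast as GST fusions and captured on glutathione beads, plus a tag-only sample. Binding signal is a hexamer's read frequency for a factor divided by its frequency in the tag-only sample.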
# [2] = biological target: ETV5 (Homo sapiens, UniProt P41161 1-510); settings: protein: recombinant; tags: N-terminal GST; dsDNA, one strand shown
# Sequence of ETV5 (P41161 whole entry): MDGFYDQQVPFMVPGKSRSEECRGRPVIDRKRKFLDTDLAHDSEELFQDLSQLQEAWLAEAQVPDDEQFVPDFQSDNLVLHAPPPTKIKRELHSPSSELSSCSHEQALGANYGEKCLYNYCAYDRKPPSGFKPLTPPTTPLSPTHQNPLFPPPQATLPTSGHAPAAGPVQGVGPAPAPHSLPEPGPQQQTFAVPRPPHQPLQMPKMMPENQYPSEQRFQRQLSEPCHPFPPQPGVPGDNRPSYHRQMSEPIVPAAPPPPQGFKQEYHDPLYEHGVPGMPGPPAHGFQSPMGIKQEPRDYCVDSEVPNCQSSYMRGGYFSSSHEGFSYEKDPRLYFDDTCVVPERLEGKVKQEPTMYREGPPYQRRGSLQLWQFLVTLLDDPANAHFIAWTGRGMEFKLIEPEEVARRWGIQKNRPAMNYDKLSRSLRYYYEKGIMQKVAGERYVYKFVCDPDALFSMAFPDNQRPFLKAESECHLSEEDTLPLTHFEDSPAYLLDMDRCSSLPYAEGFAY
# Method in brief: as §1
# [3] = biological target: HSF1 (Homo sapiens, UniProt Q00613 1-529); settings: protein: recombinant; tags: N-terminal GST; chain copies: 3; dsDNA, one strand shown
# Sequence of HSF1 (Q00613 whole entry): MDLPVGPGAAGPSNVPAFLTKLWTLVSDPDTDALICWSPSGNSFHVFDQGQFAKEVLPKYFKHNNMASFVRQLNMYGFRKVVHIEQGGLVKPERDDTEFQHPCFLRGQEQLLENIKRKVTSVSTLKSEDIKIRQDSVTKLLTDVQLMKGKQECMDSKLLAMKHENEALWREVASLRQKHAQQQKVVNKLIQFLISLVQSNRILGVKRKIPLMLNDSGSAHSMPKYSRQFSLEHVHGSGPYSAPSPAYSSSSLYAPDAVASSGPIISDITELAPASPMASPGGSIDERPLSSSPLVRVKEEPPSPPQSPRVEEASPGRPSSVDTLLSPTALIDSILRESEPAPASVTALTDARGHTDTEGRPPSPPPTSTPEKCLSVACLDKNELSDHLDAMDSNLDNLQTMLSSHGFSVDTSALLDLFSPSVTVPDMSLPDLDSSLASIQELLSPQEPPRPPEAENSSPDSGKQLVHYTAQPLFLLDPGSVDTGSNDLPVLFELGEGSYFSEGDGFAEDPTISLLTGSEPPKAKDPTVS
# Method in brief: as §1
# [4] = biological target: T2, SPIC (Homo sapiens, UniProt Q8N5J4 1-248); settings: protein: recombinant; tags: N-terminal GST; dsDNA, one strand shown
# T2 sequence: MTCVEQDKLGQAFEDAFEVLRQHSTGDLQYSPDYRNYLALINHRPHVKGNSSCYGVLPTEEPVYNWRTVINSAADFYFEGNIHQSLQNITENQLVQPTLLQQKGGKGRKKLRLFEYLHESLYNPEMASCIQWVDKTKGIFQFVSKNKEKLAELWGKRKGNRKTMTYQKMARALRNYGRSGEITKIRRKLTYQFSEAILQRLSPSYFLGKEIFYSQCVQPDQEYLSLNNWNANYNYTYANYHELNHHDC
# Method in brief: as §1
# [5] = biological target: ELF4 (Homo sapiens, UniProt Q99607 1-663); settings: protein: recombinant; tags: N-terminal GST; dsDNA, one strand shown
# Sequence of ELF4 (Q99607 whole entry): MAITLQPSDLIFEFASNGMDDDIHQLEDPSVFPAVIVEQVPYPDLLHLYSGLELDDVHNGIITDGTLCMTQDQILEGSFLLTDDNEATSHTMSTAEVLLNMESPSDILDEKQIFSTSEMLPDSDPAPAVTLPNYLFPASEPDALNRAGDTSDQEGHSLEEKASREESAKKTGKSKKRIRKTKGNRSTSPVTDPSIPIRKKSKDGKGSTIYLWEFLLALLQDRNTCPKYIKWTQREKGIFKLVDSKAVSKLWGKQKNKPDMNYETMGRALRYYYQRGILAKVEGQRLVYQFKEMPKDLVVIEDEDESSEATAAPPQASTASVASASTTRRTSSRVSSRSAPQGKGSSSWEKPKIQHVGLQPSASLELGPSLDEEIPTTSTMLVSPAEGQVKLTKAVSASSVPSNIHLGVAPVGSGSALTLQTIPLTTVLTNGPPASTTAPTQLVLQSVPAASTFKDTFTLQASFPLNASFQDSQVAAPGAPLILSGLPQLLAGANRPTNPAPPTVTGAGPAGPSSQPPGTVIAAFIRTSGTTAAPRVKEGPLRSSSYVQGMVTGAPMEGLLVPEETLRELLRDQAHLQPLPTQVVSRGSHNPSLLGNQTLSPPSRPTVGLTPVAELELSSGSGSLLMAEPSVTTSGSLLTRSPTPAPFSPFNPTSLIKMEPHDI
# Method in brief: as §1
# [6] = biological target: T3, ELK4 (Homo sapiens, UniProt P28324-2 1-405); settings: protein: recombinant; tags: N-terminal GST; dsDNA, one strand shown
# T3 sequence: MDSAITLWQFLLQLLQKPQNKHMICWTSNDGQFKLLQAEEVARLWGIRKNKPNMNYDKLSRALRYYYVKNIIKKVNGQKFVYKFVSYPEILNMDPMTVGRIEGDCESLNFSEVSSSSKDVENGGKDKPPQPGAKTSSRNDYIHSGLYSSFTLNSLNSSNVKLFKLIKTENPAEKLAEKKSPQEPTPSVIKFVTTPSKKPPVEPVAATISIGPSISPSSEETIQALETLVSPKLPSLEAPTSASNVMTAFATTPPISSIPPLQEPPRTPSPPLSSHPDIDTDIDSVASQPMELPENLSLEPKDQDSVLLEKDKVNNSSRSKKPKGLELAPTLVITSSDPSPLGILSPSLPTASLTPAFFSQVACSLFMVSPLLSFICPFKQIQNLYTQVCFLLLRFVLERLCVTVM
# Method in brief: as §1
# [7] = biological target: T4, ETV2 (Homo sapiens, UniProt O00321 1-342); settings: protein: recombinant; tags: N-terminal GST; dsDNA, one strand shown
# T4 sequence: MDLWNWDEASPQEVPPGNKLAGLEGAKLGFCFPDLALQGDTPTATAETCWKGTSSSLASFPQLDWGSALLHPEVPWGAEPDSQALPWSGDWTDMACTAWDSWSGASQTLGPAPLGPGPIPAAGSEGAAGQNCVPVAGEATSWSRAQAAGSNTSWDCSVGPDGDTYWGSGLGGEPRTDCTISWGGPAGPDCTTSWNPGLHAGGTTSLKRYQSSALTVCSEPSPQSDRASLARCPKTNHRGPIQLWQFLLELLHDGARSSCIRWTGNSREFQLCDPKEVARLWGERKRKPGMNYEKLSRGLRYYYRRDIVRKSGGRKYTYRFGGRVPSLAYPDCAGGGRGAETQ
# Method in brief: as §1
# [8] = biological target: T5, ELF3 (Homo sapiens, UniProt P78545 1-371); settings: protein: recombinant; tags: N-terminal GST; dsDNA, one strand shown
# T5 sequence: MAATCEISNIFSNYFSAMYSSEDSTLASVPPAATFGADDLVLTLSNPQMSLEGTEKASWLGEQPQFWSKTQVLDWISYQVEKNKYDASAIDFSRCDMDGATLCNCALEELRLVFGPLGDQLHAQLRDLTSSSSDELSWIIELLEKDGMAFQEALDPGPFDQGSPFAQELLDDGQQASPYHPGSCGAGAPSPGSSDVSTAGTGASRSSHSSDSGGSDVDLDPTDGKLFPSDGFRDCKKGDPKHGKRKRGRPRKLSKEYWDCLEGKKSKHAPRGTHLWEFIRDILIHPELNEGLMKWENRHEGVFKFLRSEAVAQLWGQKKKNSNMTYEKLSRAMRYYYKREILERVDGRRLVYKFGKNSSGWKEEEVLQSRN
# Method in brief: as §1
# [9] = biological target: CRX (Homo sapiens, UniProt O43186 1-299); settings: protein: recombinant; tags: N-terminal GST; dsDNA, one strand shown
# Sequence of CRX (O43186 whole entry): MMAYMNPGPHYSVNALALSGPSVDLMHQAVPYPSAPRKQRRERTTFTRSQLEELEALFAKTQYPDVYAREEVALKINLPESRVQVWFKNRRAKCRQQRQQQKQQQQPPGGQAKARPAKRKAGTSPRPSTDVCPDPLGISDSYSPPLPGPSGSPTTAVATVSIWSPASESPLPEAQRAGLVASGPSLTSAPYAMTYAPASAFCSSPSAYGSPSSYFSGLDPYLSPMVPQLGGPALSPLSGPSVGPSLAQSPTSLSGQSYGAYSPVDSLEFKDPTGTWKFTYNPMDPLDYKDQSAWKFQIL
# Method in brief: as §1
# [10] = biological target: ETV1 (Homo sapiens, UniProt P50549 1-477); settings: protein: recombinant; tags: N-terminal GST; dsDNA, one strand shown
# Sequence of ETV1 (P50549 whole entry): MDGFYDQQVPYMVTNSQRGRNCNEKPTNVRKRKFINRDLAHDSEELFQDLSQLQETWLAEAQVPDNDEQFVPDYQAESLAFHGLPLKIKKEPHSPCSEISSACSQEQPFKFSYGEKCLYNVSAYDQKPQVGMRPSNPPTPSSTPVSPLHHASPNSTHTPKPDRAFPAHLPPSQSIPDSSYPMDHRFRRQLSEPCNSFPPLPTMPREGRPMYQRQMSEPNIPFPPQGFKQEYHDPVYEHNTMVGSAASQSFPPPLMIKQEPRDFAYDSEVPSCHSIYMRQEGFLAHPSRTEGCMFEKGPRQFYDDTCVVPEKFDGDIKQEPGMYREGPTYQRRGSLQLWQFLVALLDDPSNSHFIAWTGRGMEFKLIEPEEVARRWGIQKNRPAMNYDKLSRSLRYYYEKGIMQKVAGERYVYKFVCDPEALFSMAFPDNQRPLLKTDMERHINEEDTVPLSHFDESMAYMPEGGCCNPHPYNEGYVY
# Method in brief: as §1
# [11] = biological target: T6, ERF (Homo sapiens, UniProt P50548 1-548); settings: protein: recombinant; tags: N-terminal GST; dsDNA, one strand shown
# T6 sequence: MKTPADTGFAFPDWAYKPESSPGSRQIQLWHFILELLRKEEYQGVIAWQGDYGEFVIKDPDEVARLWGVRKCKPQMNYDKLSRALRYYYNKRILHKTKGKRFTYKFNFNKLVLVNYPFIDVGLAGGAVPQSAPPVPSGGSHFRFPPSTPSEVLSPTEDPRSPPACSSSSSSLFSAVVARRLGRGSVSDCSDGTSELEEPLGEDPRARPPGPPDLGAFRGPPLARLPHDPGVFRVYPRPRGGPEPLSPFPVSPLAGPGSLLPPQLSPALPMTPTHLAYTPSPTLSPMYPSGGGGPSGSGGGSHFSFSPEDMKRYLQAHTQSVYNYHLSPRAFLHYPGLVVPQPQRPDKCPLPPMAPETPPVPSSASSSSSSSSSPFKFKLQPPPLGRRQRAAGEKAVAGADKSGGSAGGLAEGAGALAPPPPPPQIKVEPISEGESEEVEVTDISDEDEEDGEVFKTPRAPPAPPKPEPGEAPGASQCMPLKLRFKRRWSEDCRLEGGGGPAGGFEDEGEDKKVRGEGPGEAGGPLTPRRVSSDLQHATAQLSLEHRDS
# Method in brief: as §1
# [12] = biological target: T7, ETV3L (Homo sapiens, UniProt Q6ZN32 1-361); settings: protein: recombinant; tags: N-terminal GST; dsDNA, one strand shown
# T7 sequence: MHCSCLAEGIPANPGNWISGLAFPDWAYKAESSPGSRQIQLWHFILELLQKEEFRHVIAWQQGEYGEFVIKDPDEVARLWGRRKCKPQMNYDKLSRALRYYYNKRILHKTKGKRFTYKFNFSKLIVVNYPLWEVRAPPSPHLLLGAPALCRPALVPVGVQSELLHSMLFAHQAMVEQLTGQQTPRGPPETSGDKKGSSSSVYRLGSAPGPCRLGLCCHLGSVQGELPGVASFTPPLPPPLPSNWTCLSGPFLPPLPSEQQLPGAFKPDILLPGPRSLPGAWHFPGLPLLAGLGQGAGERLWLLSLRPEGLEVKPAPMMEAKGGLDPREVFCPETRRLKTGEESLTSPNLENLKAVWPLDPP
# Method in brief: as §1
# [13] = biological target: T8, ETS2 (Homo sapiens, UniProt P15036 1-469); settings: protein: recombinant; tags: N-terminal GST; dsDNA, one strand shown
# T8 sequence: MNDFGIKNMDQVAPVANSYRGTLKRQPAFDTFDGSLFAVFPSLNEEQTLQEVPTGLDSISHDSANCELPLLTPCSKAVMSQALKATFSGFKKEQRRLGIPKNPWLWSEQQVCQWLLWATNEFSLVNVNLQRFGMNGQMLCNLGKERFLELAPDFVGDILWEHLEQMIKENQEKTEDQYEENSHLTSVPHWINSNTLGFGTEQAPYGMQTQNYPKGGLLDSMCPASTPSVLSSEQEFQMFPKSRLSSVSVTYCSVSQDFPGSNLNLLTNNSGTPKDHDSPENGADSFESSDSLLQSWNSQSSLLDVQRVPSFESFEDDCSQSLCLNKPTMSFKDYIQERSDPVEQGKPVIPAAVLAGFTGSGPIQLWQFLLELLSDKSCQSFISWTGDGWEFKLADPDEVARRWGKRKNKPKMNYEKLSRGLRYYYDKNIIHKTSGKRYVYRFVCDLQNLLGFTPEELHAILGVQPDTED
# Method in brief: as §1
# [14] = biological target: T9, SPDEF (Homo sapiens, UniProt O95238 1-335); settings: protein: recombinant; tags: N-terminal GST; dsDNA, one strand shown
# T9 sequence: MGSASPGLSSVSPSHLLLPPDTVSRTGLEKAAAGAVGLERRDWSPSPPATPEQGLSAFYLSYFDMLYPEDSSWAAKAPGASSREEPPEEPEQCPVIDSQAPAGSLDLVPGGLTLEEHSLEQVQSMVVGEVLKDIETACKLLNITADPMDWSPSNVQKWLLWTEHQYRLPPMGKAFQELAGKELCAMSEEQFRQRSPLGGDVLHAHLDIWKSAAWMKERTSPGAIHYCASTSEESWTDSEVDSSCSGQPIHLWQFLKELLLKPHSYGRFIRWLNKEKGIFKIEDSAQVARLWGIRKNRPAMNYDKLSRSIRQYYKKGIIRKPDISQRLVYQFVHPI
# Method in brief: as §1
# [15] = biological target: T10, ETV7 (Homo sapiens, UniProt Q9Y603 1-341); settings: protein: recombinant; tags: N-terminal GST; dsDNA, one strand shown
# T10 sequence: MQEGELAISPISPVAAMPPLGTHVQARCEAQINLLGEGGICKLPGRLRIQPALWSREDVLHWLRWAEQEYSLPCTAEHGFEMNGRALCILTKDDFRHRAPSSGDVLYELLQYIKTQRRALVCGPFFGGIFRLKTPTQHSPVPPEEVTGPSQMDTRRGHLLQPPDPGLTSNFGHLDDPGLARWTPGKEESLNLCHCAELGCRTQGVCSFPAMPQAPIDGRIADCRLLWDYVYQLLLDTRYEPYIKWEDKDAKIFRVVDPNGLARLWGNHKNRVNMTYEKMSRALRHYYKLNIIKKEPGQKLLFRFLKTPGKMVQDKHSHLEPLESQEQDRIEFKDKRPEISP
# Method in brief: as §1
# [16] = biological target: T11, ELF5 (Homo sapiens, UniProt Q9UKW6-2 1-255); settings: protein: recombinant; tags: N-terminal GST; dsDNA, one strand shown
# T11 sequence: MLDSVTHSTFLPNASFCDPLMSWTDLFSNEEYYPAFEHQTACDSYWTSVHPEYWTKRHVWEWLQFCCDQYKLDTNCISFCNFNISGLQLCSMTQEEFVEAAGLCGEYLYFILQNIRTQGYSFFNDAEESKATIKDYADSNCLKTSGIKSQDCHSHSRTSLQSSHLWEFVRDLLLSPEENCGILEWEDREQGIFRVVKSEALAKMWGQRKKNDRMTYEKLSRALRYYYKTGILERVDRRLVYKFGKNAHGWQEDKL
# Method in brief: as §1
# [17] = biological target: T12, ETV3 (Homo sapiens, UniProt P41162-2 1-143); settings: protein: recombinant; tags: N-terminal GST; dsDNA, one strand shown
# T12 sequence: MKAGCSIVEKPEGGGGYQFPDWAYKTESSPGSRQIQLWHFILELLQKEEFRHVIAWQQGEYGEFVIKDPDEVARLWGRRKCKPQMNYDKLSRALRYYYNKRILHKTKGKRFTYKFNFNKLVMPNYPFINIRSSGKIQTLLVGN
# Method in brief: as §1
# [18] = biological target: ETV6 (Homo sapiens, UniProt P41212 1-452); settings: protein: recombinant; tags: N-terminal GST; dsDNA, one strand shown
# Sequence of ETV6 (P41212 whole entry): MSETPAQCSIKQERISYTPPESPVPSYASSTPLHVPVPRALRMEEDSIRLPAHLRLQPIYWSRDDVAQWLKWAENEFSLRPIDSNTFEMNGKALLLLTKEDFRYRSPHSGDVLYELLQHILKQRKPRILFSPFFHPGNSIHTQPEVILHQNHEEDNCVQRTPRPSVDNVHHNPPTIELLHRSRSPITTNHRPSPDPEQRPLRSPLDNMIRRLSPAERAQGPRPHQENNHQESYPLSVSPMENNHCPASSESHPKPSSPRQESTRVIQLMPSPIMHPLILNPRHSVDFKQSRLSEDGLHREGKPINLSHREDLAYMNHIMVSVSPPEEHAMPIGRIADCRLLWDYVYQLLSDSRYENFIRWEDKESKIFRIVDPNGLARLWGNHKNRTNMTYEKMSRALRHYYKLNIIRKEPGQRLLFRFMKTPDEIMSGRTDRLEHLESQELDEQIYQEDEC
# Method in brief: as §1
sequence,measurement,setting,value
ATCTGT,binding signal,[1],"1.22 fold enrichment (6-mer frequency, TF over GST control)"
same,binding signal,[2],"1.07 fold enrichment (6-mer frequency, TF over GST control)"
same,binding signal,[3],"1.26 fold enrichment (6-mer frequency, TF over GST control)"
same,binding signal,[4],"1.19 fold enrichment (6-mer frequency, TF over GST control)"
same,binding signal,[5],"1.21 fold enrichment (6-mer frequency, TF over GST control)"
same,binding signal,[6],"1.1 fold enrichment (6-mer frequency, TF over GST control)"
same,binding signal,[7],"1.19 fold enrichment (6-mer frequency, TF over GST control)"
same,binding signal,[8],"1.17 fold enrichment (6-mer frequency, TF over GST control)"
same,binding signal,[9],"1.45 fold enrichment (6-mer frequency, TF over GST control)"
same,binding signal,[10],"1.26 fold enrichment (6-mer frequency, TF over GST control)"
same,binding signal,[11],"1.21 fold enrichment (6-mer frequency, TF over GST control)"
same,binding signal,[12],"1.2 fold enrichment (6-mer frequency, TF over GST control)"
same,binding signal,[13],"1.22 fold enrichment (6-mer frequency, TF over GST control)"
same,binding signal,[14],"1.17 fold enrichment (6-mer frequency, TF over GST control)"
same,binding signal,[15],"1.21 fold enrichment (6-mer frequency, TF over GST control)"
same,binding signal,[16],"1.2 fold enrichment (6-mer frequency, TF over GST control)"
same,binding signal,[17],"1.11 fold enrichment (6-mer frequency, TF over GST control)"
same,binding signal,[18],"1.12 fold enrichment (6-mer frequency, TF over GST control)"
